Data reported in article PMC7826789 (International Journal of Molecular Sciences, 2021).

Assays:
Details in all cases: Compound Concentration (nM):1000
PRKG1 = system: PRKG1
PRKG2 = system: PRKG2
PRKR = system: T1, PRKR
T1 construct: gene EIF2AK2

PRKX = system: PRKX
PRP4 = system: T2, PRP4
T2 construct: gene PRPF4B

PYK2 = system: T3, PYK2
T3 construct: gene PTK2B

QSK = system: T4, QSK
T4 construct: gene KIAA0999

RAF1 = system: RAF1
RET(M918T) = system: RET(M918T)
RET(V804L) = system: RET(V804L)
RET(V804M) = system: RET(V804M)
RET = system: RET
RIOK1 = system: RIOK1
RIOK2 = system: RIOK2
RIOK3 = system: RIOK3
RIPK1 = system: RIPK1
RIPK2 = system: RIPK2
RIPK4 = system: RIPK4
RIPK5 = system: T5, RIPK5
T5 construct: gene DSTYK

ROCK1 = system: ROCK1
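Also: KINOMEscan scanMAX binding as percent activity remaining versus control; lower means stronger binding.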

Structure (SMILES) | Percent Control (PRKG1) | Percent Control (PRKG2) | Percent Control (PRKR) | Percent Control (PRKX) | Percent Control (PRP4) | Percent Control (PYK2) | Percent Control (QSK) | Percent Control (RAF1) | Percent Control (RET(M918T)) | Percent Control (RET(V804L)) | Percent Control (RET(V804M)) | Percent Control (RET) | Percent Control (RIOK1) | Percent Control (RIOK2) | Percent Control (RIOK3) | Percent Control (RIPK1) | Percent Control (RIPK2) | Percent Control (RIPK4) | Percent Control (RIPK5) | Percent Control (ROCK1)
CCc1ccc(Oc2nccc(-c3c(-c4ccc(F)cc4)ncn3C3CCNCC3)n2)cc1 [SB-242719] | 100% | 92% | 100% | 86% | 100% | 97% | 85% | 100% | 93% | 88% | 100% | 100% | 57% | 97% | 72% | 100% | 59% | 100% | 82% | 100%
COc1cc(N2CCN(C(C)C)CC2)ccc1Nc1nc(Nc2ccc(F)cc2C(=O)NC[C@@H](O)CO)c2cc[nH]c2n1 [GSK1392956A] | 100% | 100% | 80% | 80% | 100% | 2.4% | 100% | 100% | 93% | 86% | 88% | 85% | 66% | 27% | 79% | 76% | 100% | 84% | 25% | 87%
CN(C)CCNC(=O)Nc1ccc(N(C)c2ccnc(Nc3ccc(CS(C)(=O)=O)cc3)n2)cc1.Cl [GW830900A] | 100% | 95% | 100% | 90% | 100% | 57% | 87% | 100% | 79% | 88% | 86% | 60% | 9.5% | 90% | 17% | 99% | 94% | 60% | 32% | 9.4%
Cc1cc(O)cc(C)c1/C=C/c1cncc(C(N)=O)c1 [GW435821X] | 100% | 100% | 94% | 100% | 100% | 100% | 86% | 58% | 100% | 100% | 100% | 100% | 99% | 100% | 93% | 100% | 21% | 100% | 93% | 100%
C[C@@H](Oc1cc(-n2cnc3ccc(OC4CCN(C)CC4)cc32)sc1C(N)=O)c1ccccc1Cl [GSK579289A] | 100% | 65% | 80% | 74% | 100% | 86% | 85% | 100% | 99% | 100% | 84% | 99% | 13% | 91% | 34% | 89% | 87% | 33% | 93% | 87%
COc1cccc(-n2ncc3c(N/N=C/c4ccncc4)ncnc32)c1 [GW784752X] | 93% | 100% | 80% | 38% | 84% | 95% | 100% | 58% | 93% | 100% | 87% | 97% | 79% | 75% | 94% | 89% | 38% | 3.9% | 100% | 74%
NS(=O)(=O)c1ccc(N/N=C2\C(=O)Nc3ccc(C(=O)NCCc4c[nH]cn4)cc32)cc1 [GW300660X] | 62% | 49% | 87% | 100% | 100% | 100% | 89% | 100% | 100% | 100% | 100% | 100% | 74% | 100% | 78% | 100% | 100% | 80% | 59% | 67%
COc1ccc2[nH]c3c4[nH]c5ccc(OC)cc5c4c4c(c3c2c1)C(=O)NC4=O [GW296115X] | 74% | 0.9% | 100% | 23% | 97% | 68% | 56% | 100% | 21% | 4.2% | 21% | 41% | 58% | 89% | 100% | 90% | 60% | 83% | 27% | 72%
COc1ccc(COc2ccc(Cc3cnc(N)nc3N)cc2OC)cc1 [GW632580X] | 100% | 86% | 100% | 100% | 88% | 84% | 100% | 100% | 93% | 88% | 100% | 100% | 56% | 100% | 65% | 95% | 98% | 84% | 97% | 100%
NS(=O)(=O)c1ccc(Nc2ncc(-c3ccccc3)o2)cc1 [GW572399X] | 96% | 100% | 55% | 100% | 100% | 100% | 100% | 100% | 100% | 100% | 100% | 100% | 73% | 100% | 89% | 100% | 100% | 100% | 94% | 85%
CC1=C(C(=O)Nc2ccc3[nH]ncc3c2)C(c2ccc3ccccc3c2)CC(=O)N1 (stereo not drawn) [GSK270822A] | 48% | 29% | 89% | 22% | 62% | 77% | 91% | 87% | 34% | 46% | 66% | 28% | 74% | 100% | 88% | 97% | 90% | 68% | 96% | –
